HTT cytoprotect: Huntington cell model cytoprotection by ATP luminescence | 230,000 compounds, 0.14% hits | PC12 HTT-Q103 induced, cytoprotection, ATP luminescence, 40 h | Potency, µM (highest dose often 56.4 µM), for the others: cytoprotection (ATP increase), hits mostly activators; note: potency is the fitted concentration of half-maximal effect; % of control where 0% means no effect; nearly all actives have a fitted effect of over 45% in size
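Quantitative HTS on tebufenozide-induced (100 nM) PC12 cells expressing HTTQ103 exon 1–GFP; compounds tested as a concentration series; survival measured via cellular ATP.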
IMPase inh: IMPase inhibition in cells; P97697; CHO-M1 cells, IP1 accumulation, HTRF TR-FRET ratio; 120,000 tested, under 10 active; inhibition (IP1 accumulation), % at 46.1 µM; active = well fitted curve in the direction sought with a large enough effect in the signal ratio, not every such curve was filed as active; inconclusive = small, poorly fitted or top-dose-only effect, or a change in a side signal; inactive = no such curve, though single readings can be large or run the other way; the % refers to the signal ratio;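 note: cells stimulated with carbachol in lithium chloride buffer; plate controls were DMSO basal wells for no effect and reference inhibitor wells for full effect; higher means more IMPase inhibition seen as more IP1 and lower FRET ratio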
Target sequence (P97697 whole entry, looked up): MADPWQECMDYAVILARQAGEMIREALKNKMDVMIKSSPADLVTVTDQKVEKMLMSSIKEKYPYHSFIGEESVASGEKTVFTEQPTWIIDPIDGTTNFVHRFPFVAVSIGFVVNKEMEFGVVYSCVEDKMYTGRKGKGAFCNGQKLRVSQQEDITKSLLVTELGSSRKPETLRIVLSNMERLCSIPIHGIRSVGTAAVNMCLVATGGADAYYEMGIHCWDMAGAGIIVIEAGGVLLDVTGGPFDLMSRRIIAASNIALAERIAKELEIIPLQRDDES
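CHO-M1 cells (CHO stably expressing M1 receptor), compound up to 46 uM final, stimulated with carbachol (50 uM as added) in buffer with 50mM LiCl, pH 7.4, 30 min at 37C. Cytosolic IP1 read by TR-FRET; AC50 from Hill fits.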
NPSR antagonist: neuropeptide S receptor (human) antagonism, cAMP; CHO-NPSR cells, cAMP TR-FRET, antagonist mode; Potency, µM (series often up to 38.3 µM), inactives show top-dose activity change, negative = inhibition, hits mostly inhibitors; 220,000 compounds, 1% hits; note: potency is the fitted concentration of half-maximal effect; % is set by controls: 0 for no effect and ±100 for the full control effect; nearly all actives have a fitted effect of over 50% in size
Target sequence (Q6W5P4 whole entry, looked up): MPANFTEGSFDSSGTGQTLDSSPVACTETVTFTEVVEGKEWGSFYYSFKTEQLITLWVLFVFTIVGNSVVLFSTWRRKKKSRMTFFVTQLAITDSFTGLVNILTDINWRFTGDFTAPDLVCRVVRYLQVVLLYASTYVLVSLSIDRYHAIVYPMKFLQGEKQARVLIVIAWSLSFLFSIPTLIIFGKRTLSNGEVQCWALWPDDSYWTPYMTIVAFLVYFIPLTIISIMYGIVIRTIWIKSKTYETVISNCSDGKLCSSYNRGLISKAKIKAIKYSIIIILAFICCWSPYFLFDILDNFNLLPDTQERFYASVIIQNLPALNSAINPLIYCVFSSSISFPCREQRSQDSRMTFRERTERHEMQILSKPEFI
IMPase Li inh: IMPase inhibition in cells with lithium potentiation; AID 1457; 210,000 compounds, 0.35% hits; CHO-M1 cells, IP1 TR-FRET (IP-One), carbachol + lithium; Potency, µM (top dose mostly 59.4 µM), for the others: at the top dose activity, negative = IMPase inhibition, hits mostly inhibitors;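 note: IP1 builds up when IMPase is blocked and the TR-FRET signal falls; potency is the fitted concentration of half-maximal effect; plate controls were basal vehicle for no effect and high inhibitor control for full effect; nearly all actives have a fitted effect of over 50% in size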
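Lithium-sensitised IP1 accumulation assay; M1-expressing CHO cells treated 30 min at 37C with compound. Competitive antibody detection by time-resolved FRET followed a 10 min room-temperature lysis step.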
PNC assembly inh: blocks assembly of the perinucleolar compartment; PC3M PTB-GFP, PNC prevalence imaging, 16 h; stronger effect = lower value; activity change (PNC), negative = inhibition, % at 10 µM; 140,000 compounds, 3.1% hits;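 active = readout at or below -70, meaning at least 70% loss of cells showing the perinucleolar compartment, a nuclear body marking cancer cells; inconclusive = readout between -30 and a set limit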;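 note: plate controls were DMSO wells for no effect and camptothecin positive control wells for full effect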
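Compounds are pinned in duplicate onto adhered PC3M cells stably expressing GFP-tagged PTB and incubated 16 h at 37 C. Cells are then fixed, nuclei stained with Hoechst, and PNC-positive cells counted.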
HttQ103 aggreg: mutant huntingtin aggregation inhibition. PC12 HttQ103-GFP aggregates, Acumen cytometry, 40 h. Potency, µM (series often up to 46.1 µM), inactives show at the highest dose activity change, negative = inhibition, most hits filed as inhibitors. 220,000 compounds, 1.1% hits; note: potency is the fitted concentration of half-maximal effect; % is set by controls: 0 for no effect and ±100 for the full control effect; nearly all actives have a fitted effect of over 60% in size
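PC12/HTTQ103-GFP, ecdysone-inducible; teb 100 nM; cpd qHTS titration; GFP aggregates read on laser cytometer, Ex 488/Em 500-530 nm.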
* = called active by the depositor; ? = inconclusive; . = no result given; [ ] = remark or other dose. A selection: hits, their analogues and other compounds. The true share with any hit is near 3.4%. Unless noted, calls come from the whole dose curve; as a rule, active = well fitted curve in the direction sought with a large enough effect; inconclusive = small, poorly fitted or top-dose-only effect, or another doubt; inactive = no such curve, though single readings can be large; an effect the other way counts as inactive or inconclusive.

SMILES | HTT cytoprotect | IMPase inh | NPSR antagonist | IMPase Li inh | PNC assembly inh | HttQ103 aggreg
CCC1=C[C@@H]2CN(C1)Cc1c([nH]c3ccccc13)[C@@](C(=O)OC)(c1cc3c(cc1OC)N(C)[C@@H]1[C@@](O)(C(=O)OC)[C@H](OC(C)=O)[C@]4(CC)C=CCN5CC[C@]31[C@@H]54)C2 | -98% | . | . | . | . | 5.6µM*
CC=O | 11% | . | . | 9% | . | .
NC(=O)[C@@H]1CCCN1 | 19% | . | . | -3% | . | .
Cc1ncc(N=Nc2ccc(F)cc2)c(-c2ccc(Cl)cc2)n1 | -3%[10 µM] | 13[1.84 µM] | -13%[46.1 µM] | 6%[38.3 µM] | 43 | 24%
CCOC(=O)N1CCC(N2Cc3cccc(C(=O)Nc4ccc(CC)cc4)c3C2=O)CC1 | -8% | 1 | ? | 22%[38.3 µM] | -108* | 13%
O=C(O)C1CCCN1S(=O)(=O)c1ccc2ccccc2c1 (stereo not drawn) | -20%[10 µM] | 3 | 2%[46.1 µM] | -11% | -100* | -21%
Cc1cccc(N2CCN(C(=O)c3ccc(NS(=O)(=O)c4c(C)noc4C)cc3)CC2)c1C | 8%[10 µM] | 2 | -19%[46.1 µM] | 20% | 45 | 20µM*
CCOC(=O)C(=O)Nc1sc(C(=O)N(CC)CC)c(C)c1C#N | 13%[10 µM] | . | 15% | -2% | . | 0%[9.22 µM]
CCOC(=O)N/N=C/c1c(C)nn(-c2cccc(C(F)(F)F)c2)c1Cl | -21%[1.9 µM] | 8 | -28% | 9% | -83* | -5%
CC(=O)OC1CCC23CC1(C)CCC2C(C)(C)CC3OC(C)=O (stereo not drawn) | . | . | . | 13% | . | .
COCCN(C(=O)Cc1cccs1)c1nnc(-c2cccnc2)s1 | -19%[10 µM] | 6 | -17%[46.1 µM] | 1%[38.3 µM] | -100* | -18%
CC1(C)CC(=O)C(/C=N/c2ccccn2)=C(O)C1 | -5% | -2 | -4%[46.1 µM] | . | -17 | 22µM*
O=C(O)c1ccc(-c2ccccc2C(F)(F)F)o1 | -15%[10 µM] | -1 | -7%[46.1 µM] | -3%[38.3 µM] | 1 | -12%
C[N+]1(C)CCO[C@](O)(c2ccccc2)C1 | 4%[10 µM] | . | . | 4% | . | .
CC(/C=N/Nc1nc(C)cc(C)n1)=C\c1ccc(C(C)C)cc1 | . | . | -44% | 1% | -114* | 1%
COc1ccc(C(=O)NC(=S)Nc2ccccc2N2CCOCC2)cc1[N+](=O)[O-] | . | . | -21% | 6% | 29 | -2%
CCc1c(C(=O)O)[nH]c2ccc(Br)cc12 | -61% | ? | ? | 10µM* | -8 | -11%
COC(=O)c1ccc(C(=O)Nc2ccc3nc(-c4cccnc4)[nH]c3c2)cc1 | -1%[10 µM] | -2 | -3%[46.1 µM] | 6% | -83* | -8%
Cn1cc(-c2nc3cnc(Oc4ccccc4)nc3n(CCC#N)c2=O)c2ccccc21 | ? | . | . | -6% | . | .
COc1ccc(C2c3cc(OC)c(OC)cc3Cc3c4cc(OC)c(OC)cc4cc[n+]32)cc1OC (stereo not drawn) | -87% | . | . | 24% | . | .
CCCCCCCN | -15% | . | . | -24% | . | .
N=c1n(Cc2ccc(Cl)cc2)c2ccccc2n1CC(O)COc1ccccc1 (stereo not drawn) | 0%[10 µM] | . | ? | 1% | . | 14µM*
CN(C)C(=O)/N=N/C(=O)N(C)C | . | . | -3%[46.1 µM] | 14% | . | .
CCCCNC(=O)c1onc(CSc2cc(C)ccc2C)c1C(=O)O | -21% | 0 | -9%[46.1 µM] | -7%[38.3 µM] | 23 | 3%
CC(NC(=O)NNC(N)=S)(C(F)(F)F)C(F)(F)F | 0%[10 µM] | . | 18% | . | . | -3%[9.22 µM]
SMILES | HTT cytoprotect | IMPase inh | NPSR antagonist | IMPase Li inh | PNC assembly inh | HttQ103 aggreg
Cc1ccccc1/C=C\C1=NCCN1 | 16%[1.9 µM] | 14 | . | . | . | .
Cc1ccc2nc(SC(C)C(=O)Nc3cccc([N+](=O)[O-])c3)[nH]c2c1 (stereo not drawn) | 6%[10 µM] | . | -18% | 3% | -84* | -6%
CS(=O)(=O)N1CCN(CC2CC3C=CC2C3)CC1 (stereo not drawn) | 1%[10 µM] | -1 | 7%[46.1 µM] | 18%[38.3 µM] | -89* | -2%
CCC(C)OC(=O)C1=C(C)O[C@]23OC(N)=C(C#N)[C@]12C(=O)c1ccccc13 (stereo partly drawn) | -9%[10 µM] | -20 | -9%[46.1 µM] | 26% | -100* | -14%
S=c1[nH]nc(-c2ccccc2)n1/N=C/c1ccc(-c2ccccc2Cl)o1 | . | . | -52% | 20% | -100* | 18%
CCn1c(NC(=O)c2ccc(C)cc2)c2ccccc2nc1=O | 6%[10 µM] | -1 | -7%[46.1 µM] | 0% | -90* | 3%
O=C(NCCOc1nc(N2CCCCC2)nc(N2CCOCC2)n1)Nc1ccccc1 | 3% | 6 | -22%[46.1 µM] | 30%[38.3 µM] | -107* | -32%
Cc1ccc(-c2cc(C(=O)NCCCN3CCOCC3)no2)cc1 | -32% | -2 | 1%[46.1 µM] | 13%[38.3 µM] | 20 | 3.2µM*
CCOC(=O)C1CCCN(C(=O)c2ccc(OC)c([N+](=O)[O-])c2)C1 (stereo not drawn) | -1%[10 µM] | . | 11% | 13% | -95* | -5%
COc1ccc(C2C3=C(CCCC3=O)Nc3nc(SCc4ccc(C(=O)O)cc4)nn32)cc1OC (stereo not drawn) | 1% | ? | -11%[46.1 µM] | -3%[38.3 µM] | 51 | -7%
O=C(CSC1=NCCN1)c1ccccc1 | -2%[10 µM] | . | . | 3% | . | .
O=C1CSC(c2cccs2)N1c1ccccc1 (stereo not drawn) | -32% | 3 | -8%[46.1 µM] | -7%[38.3 µM] | 9 | 7%
O=C(c1ccncc1)N1CCN(C(=O)c2ccco2)CC1 | 0% | 14 | -6%[46.1 µM] | 12%[38.3 µM] | -4 | 1%
Cc1sc(NC(=O)C2CC=CCC2C(=O)O)c(C(=O)OC(C)C)c1C (stereo not drawn) | 2% | -4 | ? | -2%[38.3 µM] | -5 | 16%
O=C(COC(=O)C1CC1)c1c[nH]c2ccccc12 | . | 3 | -10%[46.1 µM] | 12%[38.3 µM] | -80* | 0.032µM*
CCCn1c(CN2CCCCC2C)nc2c1c(=O)n(C)c(=O)n2C (stereo not drawn) | 8%[10 µM] | 9 | -12%[46.1 µM] | 12%[38.3 µM] | -95* | -1%
Cc1ccc(NC(=O)CCCn2c3ccccc3c(=O)c3cc(C)ccc32)c(Br)c1 | . | -11 | . | . | . | .
COc1ccc(C2C3=C(CC(C)(C)CC3=O)Oc3ncn(Cc4ccccc4)c(=N)c32)cc1 (stereo not drawn) | 4µM* | 7 | -27%[46.1 µM] | 3%[38.3 µM] | -27 | -19%
CNC[C@H](O)[C@H](O)[C@H](O)[C@H](O)CO | 1%[40.3 µM] | -1[20.6 µM] | . | -3% | . | .
Oc1ccc(/C=N/Nc2ncc(Br)cn2)c(O)c1 | 36%[10 µM] | . | -24% | 5% | 47 | 13µM*
CCOC(=O)c1c(-c2cccs2)csc1NC(=O)C(C)(C)C | -73% | 1 | ? | 42%[38.3 µM] | 22 | 14µM*
